Measured values: PubChem BioAssay AID2073 (Sanford-Burnham Center for Chemical Genomics, 2009)
Hit rate of the full screen: of about 290,000 compounds, about 570 (0.2%) were called active. Inconclusive results (about 1%) are left out. The sample holds actives, similar compounds and a random draw of the others, so the mix is not that of the screen. Cut-off read from the data, not from the text of the source: active = inhibition mostly above about 51% (no sharp cut-off); inconclusive = no clear call, values can overlap the other calls; inactive = mostly below about 53%.

Target: Voltage-dependent N-type calcium channel subunit alpha-1B (Homo sapiens) (UniProt Q00975)
Sequence (Q00975 whole entry, looked up): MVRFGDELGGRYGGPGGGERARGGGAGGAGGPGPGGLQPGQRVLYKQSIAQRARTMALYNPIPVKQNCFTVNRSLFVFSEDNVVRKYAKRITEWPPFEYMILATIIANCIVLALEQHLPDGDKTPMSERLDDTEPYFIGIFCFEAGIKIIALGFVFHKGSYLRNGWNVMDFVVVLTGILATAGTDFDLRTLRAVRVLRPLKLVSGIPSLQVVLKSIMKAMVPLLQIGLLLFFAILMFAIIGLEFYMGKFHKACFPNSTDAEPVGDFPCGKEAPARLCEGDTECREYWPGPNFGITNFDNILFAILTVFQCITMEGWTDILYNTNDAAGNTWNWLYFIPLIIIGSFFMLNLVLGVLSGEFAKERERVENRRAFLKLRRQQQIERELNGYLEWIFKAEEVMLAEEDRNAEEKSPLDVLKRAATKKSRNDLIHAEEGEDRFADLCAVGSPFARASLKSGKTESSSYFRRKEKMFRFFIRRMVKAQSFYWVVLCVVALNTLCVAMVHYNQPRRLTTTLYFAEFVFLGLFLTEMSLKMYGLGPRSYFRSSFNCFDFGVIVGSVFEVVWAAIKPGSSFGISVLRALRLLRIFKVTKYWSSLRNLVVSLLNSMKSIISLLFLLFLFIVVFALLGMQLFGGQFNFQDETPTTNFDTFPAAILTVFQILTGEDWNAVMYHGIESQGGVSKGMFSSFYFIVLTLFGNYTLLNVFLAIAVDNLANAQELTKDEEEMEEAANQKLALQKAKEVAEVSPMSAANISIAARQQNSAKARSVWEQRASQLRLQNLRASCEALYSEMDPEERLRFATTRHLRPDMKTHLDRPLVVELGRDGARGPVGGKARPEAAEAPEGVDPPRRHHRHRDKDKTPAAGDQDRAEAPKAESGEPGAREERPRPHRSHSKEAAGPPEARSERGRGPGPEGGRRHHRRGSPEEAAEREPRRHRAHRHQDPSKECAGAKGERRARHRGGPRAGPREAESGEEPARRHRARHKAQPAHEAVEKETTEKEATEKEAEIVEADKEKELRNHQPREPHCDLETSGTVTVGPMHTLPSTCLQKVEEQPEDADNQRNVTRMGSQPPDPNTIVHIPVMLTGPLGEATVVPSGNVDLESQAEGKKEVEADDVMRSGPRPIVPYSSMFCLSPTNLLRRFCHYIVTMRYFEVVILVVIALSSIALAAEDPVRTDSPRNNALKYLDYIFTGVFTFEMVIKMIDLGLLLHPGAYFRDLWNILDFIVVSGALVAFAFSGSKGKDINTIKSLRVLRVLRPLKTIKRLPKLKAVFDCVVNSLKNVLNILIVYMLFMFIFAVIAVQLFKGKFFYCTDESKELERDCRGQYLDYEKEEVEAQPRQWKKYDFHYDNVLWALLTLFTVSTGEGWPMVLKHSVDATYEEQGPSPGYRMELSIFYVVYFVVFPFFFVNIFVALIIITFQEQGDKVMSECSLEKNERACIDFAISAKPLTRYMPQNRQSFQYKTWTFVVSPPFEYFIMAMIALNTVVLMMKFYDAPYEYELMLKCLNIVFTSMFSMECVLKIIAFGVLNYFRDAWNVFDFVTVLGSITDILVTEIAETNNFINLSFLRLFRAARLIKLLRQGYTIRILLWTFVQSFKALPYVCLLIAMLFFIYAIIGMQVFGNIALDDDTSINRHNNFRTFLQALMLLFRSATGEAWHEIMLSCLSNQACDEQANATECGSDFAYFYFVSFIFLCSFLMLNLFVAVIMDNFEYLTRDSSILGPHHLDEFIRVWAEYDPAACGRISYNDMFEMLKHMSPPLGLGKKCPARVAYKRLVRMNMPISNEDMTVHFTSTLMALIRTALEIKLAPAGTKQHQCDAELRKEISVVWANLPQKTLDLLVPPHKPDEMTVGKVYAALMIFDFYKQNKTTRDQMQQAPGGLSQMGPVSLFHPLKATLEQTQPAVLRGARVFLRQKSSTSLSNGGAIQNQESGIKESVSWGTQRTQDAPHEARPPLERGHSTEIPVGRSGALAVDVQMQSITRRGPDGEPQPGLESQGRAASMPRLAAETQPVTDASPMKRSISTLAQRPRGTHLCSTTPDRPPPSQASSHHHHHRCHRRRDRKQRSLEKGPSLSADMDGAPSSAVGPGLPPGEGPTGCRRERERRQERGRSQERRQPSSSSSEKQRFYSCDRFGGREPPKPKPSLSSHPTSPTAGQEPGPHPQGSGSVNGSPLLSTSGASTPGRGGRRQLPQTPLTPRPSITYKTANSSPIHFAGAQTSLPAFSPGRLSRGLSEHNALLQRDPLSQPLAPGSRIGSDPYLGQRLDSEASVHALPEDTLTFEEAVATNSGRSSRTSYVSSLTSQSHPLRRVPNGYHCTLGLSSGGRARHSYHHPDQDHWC
Test: disruptors of CaV2.2 binding to Mint1 – biochemical, HTRF (AID 2073)
Details: HTRF protein-protein interaction, Mint1-CaV2.2, at 20 µM, stronger effect = higher value
[1] = measured here: average of repeat tests

| Structure (SMILES) | inhibition | inhibition [1] |
| --- | --- | --- |
| Cc1ccc(NC(=O)CCNS(=O)(=O)c2ccc3[nH]c(=O)oc3c2)c(C)c1 | -0.1% (inactive) | – |
| c1cnc(-c2noc(CN3CCN(C4C5CC6CC(C5)CC4C6)CC3)n2)cn1 (configuration not stated) | -1.9% (inactive) | – |
| NNC(=O)c1oc2nc(-c3cccs3)cc(-c3ccco3)c2c1N | 51.7% (active) | – |
| Nc1c(C(=O)N/N=C/c2cccnc2)oc2nc(-c3ccco3)cc(-c3ccco3)c12 | 44.8% (inactive) | – |
| N/C(Cc1ccc(Cl)cc1Cl)=N\OC(=O)c1ccc(Br)o1 | 7.7% (inactive) | – |
| NNC(=O)c1cccc(O)c1 | 19.5% (inactive) | – |
| CN(C)S(=O)(=O)c1cccc(NC(=S)Nc2cccc3cnccc23)c1 | 51.6% (active) | – |
| Cc1cccc(C)c1N1C(=O)CC(N(O)c2ccccc2)C1=O (configuration not stated) | 4.8% (inactive) | – |
| CC(C)(C)NC(=O)CSC(=Nc1cccc(F)c1)NC#N | -25.9% (inactive) | – |
| CCN=C1NN=C(c2cc(C)n(Cc3ccco3)c2C)CS1 | 57.5% (active) | – |
| O=C(Nc1ccc2c(c1)OCO2)C1CC(=O)N(c2cccc(Cl)c2)C1 (configuration not stated) | -1.9% (inactive) | – |
| O=c1c2c3n(c(=O)nc2[nH]n1-c1ccccc1)CCCCC3 | 1.1% (inactive) | – |
| COc1ccccc1CC(=O)Nc1cc(OC)c(NC(=O)c2ccccc2)cc1OC | -5.3% (inactive) | – |
| Cc1ccc(N(C(=O)c2ccco2)C(C(=O)NC2CCCC2)c2cccnc2)cc1 (configuration not stated) | -0.3% (inactive) | – |
| COc1ccc(NC(=O)c2c3c(nc4ccccc24)CCC3)cc1S(=O)(=O)N1CCOCC1 | 59.4% (inactive) | 41.1% |
| O=C(/C=C\c1ccco1)c1ccc(NC(=O)c2ccco2)cc1 | 68.1% (inactive) | 4% |
| CC1=NN(C(N)=S)C(=O)C1N=Nc1c(Cl)cc([N+](=O)[O-])cc1Cl (configuration not stated) | -6.1% (inactive) | – |
| Cc1ccc(-c2nc(C=Nc3ccccc3)c(O)o2)cc1 | -6.2% (inactive) | – |
| O=C(Nc1ccc(F)cc1)Nc1nnc(-c2ccncc2)s1 | 50.5% (inactive) | 37.8% |
| COc1cc(NC(=O)c2ccccc2)c(OC)cc1NC(=O)Cc1cccs1 | 51.4% (active) | – |

| Structure (SMILES) | inhibition | inhibition [1] |
| --- | --- | --- |
| O=c1cc(O)c2sc(Nc3ccc(Cl)c(F)c3)nc2[nH]1 | 66.1% (inactive) | 31.6% |
| Cc1ccc(OCC(=O)N/N=C/C=C/c2ccco2)cc1 | 53.6% (inactive) | 27.1% |
| O=C(O)C1CCC(N2C(=O)c3cccc([N+](=O)[O-])c3C2=O)CC1 (configuration not stated) | 5.9% (inactive) | – |
| CCCOC(=O)/C(=C\C=C\c1ccco1)NC(=O)c1ccccc1 | 66.6% (active) | – |
| CC(C)(C)c1cc(N)on1 | -7.8% (inactive) | – |
| C=CCn1c(SCC(=O)NCC2CCCO2)nc2scc(-c3ccco3)c2c1=O (configuration not stated) | 33% (inactive) | – |
| O=C(CN1C(=O)C2C3C=CC(C4CC34)C2C1=O)Oc1ccccc1 (configuration not stated) | -1.6% (inactive) | – |
| O=C(N/N=C/c1ccc([N+](=O)[O-])o1)c1cn(-c2ccccc2)nc1-c1ccccc1 | 60.4% (inactive) | 2.1% |
| COc1ccc(N2C(=O)NC(=O)C2=O)cc1 | -3.9% (inactive) | – |
| COc1ccc(S(=O)(=O)N2c3cc(C)ccc3OCC2C(C)(C)C)cc1 (configuration not stated) | -0.4% (inactive) | – |
| CCOc1ccc2nc(Nc3nc4ccc(NC(C)=O)cc4s3)sc2c1 | 55% (active) | – |
| Cc1cc(C)cc(NC(=O)CCC(=O)N2CCSc3ccccc32)c1 | -4.1% (inactive) | – |
| O=c1c2c([N+](=O)[O-])cc([N+](=O)[O-])cc2sn1Cc1ccccc1 | 43.2% (inactive) | – |
| Cc1ccc(C)c(N(C(=O)c2csnn2)C(C(=O)NC2CCCCC2)c2ccccn2)c1 (configuration not stated) | 1.3% (inactive) | – |
| Oc1ccc(N=C/C=C/c2cccc(Br)c2)cc1-c1nc2ccccc2s1 | 66.6% (inactive) | 5% |
| Cc1nc2c(c(=O)n1Cc1ccccc1Cl)c1nc3ccccc3nc1n2Cc1ccco1 | 38.1% (inactive) | – |
| O=C(N/N=C\C=C\c1ccco1)c1cc(-c2ccc3ccccc3c2)n[nH]1 | 80.2% (inactive) | 9.6% |
| O=c1oc2c(O)c(O)cc3c(=O)oc4c(O)c(O)cc1c4c23 | 9.6% (inactive) | – |
| O=C(CN1C(=O)C2CCCCC2C1=O)N1CCN(c2ncccn2)CC1 (configuration not stated) | 10.4% (inactive) | – |
| COc1ccc(Nc2nc3[nH]c(=O)cc(O)c3s2)cc1 | 87.5% (inactive) | 17.2% |

| Structure (SMILES) | inhibition | inhibition [1] |
| --- | --- | --- |
| CCCCOc1ccc(-c2cc(C(F)(F)F)c(C#N)c(SCC(=O)O)n2)cc1 | 60.7% (active) | – |
| CCCCCCC(=O)N(O)C1CC(=O)N(c2ccc(C)cc2)C1=O (configuration not stated) | 12.5% (inactive) | – |
| O=C(COC(=O)c1ccc(NS(=O)(=O)c2cccs2)cc1)NCc1ccco1 | 59.4% (active) | – |
| CCN(CC)c1nc2c3c(nc4c(c3c1C#N)CC(=O)N4c1ccc(Cl)cc1)NC(C)=N2 | 15.5% (inactive) | – |
| NC(=O)C1(C(N)=O)OC1c1ccc(Cl)cc1Cl (configuration not stated) | 6.5% (inactive) | – |
| N#CC1=C2SCN(c3ccccc3)CN2C(=O)CC1c1ccccc1Cl (configuration not stated) | 57.1% (inactive) | 35.2% |
| Cn1c(N)c(C(=O)COC(=O)c2cc(-c3ccco3)nc3ccccc23)c(=O)n(C)c1=O | 50.3% (inactive) | 29.1% |
| COc1nc2ccccc2nc1OC | -4.1% (inactive) | – |
| O=C(/C=C/c1ccc(Cl)cc1)N(Cc1ccccc1)c1ccccn1 | 22.8% (inactive) | – |
| Cc1cc(C2=NNC(=NC3CC3)SC2)c(C)n1Cc1ccco1 | 26.3% (inactive) | – |
| O=Cc1cccn1-c1cccnc1 | 8.9% (inactive) | – |
| COc1cc(C2Nc3cccc4cccc(c34)N2)ccc1OC(C)=O | 74.4% (inactive) | -13.1% |
| Cc1cc([N+](=O)[O-])c2c(c1C)C1C=CCC1C(c1ccccn1)N2 (configuration not stated) | 42.9% (inactive) | – |
| O=S(=O)(Nc1cc(Sc2cccc3cccnc23)c(O)c2ccccc12)c1ccccc1 | 69.2% (active) | – |
| CC1CN=C(Nc2cccc(S(=O)(=O)N(C)C)c2)S1 (configuration not stated) | -0.9% (inactive) | – |
| COc1cccc(NC(=O)c2ccc(-c3ccccc3[N+](=O)[O-])o2)c1 | 52.1% (inactive) | 1.4% |
| COc1cc(OC)c(NC(=O)c2ccc3c(SCC(=O)O)c4c(nc3c2)CCCC4)cc1Cl | 44.9% (inactive) | – |
| COCCCNC(=O)c1cc2c(-c3ccc(Cl)cc3)nn(C)c2s1 | 13% (inactive) | – |
| O=C1NN(c2cccc(Br)c2)C(=O)/C1=C/c1ccc(-c2cc([N+](=O)[O-])ccc2O)o1 | 61.4% (active) | – |
